The values below come from PubChem BioAssay.

Usually inhibition stands for the drop in the measured response relative to a control, in per cent.

SMILES strings stand for the structures. Unmarked numbers belong to inactive results. For some of these results: Potency and affinity values are given separately. Calls of active or inactive are those of the source. Unless noted, no rule for the calls is given here.

A short description of assay [1]: antimalarial activity against Dd2 strain (AID 2302;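 active = growth inhibition above 50% at the single 2 µM test dose, taken to imply half-maximal potency below 2 µM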;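 also: 0% = DMSO untreated growth and 100% = chloroquine plus artemisinin killed control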). The settings on record: P. falciparum Dd2 in RBCs, LDH growth readout, 72 h; at 2 µM; hits give high values.
Assay [2] is described as follows: human hepatoma cell viability loss – ATP luminescence, cytotoxicity control for P. falciparum antimalarial project, primary screen (AID 2303;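 active = inhibition above 50%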;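 also: 0% = DMSO wells and 100% = digitonin-killed cells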). Particulars: HepG2 viability, 24-48 h, at 10 µM, hits give high values.
In assay [3] the target is L-lactate dehydrogenase (Plasmodium falciparum (isolate CDC / Honduras)) (UniProt Q27743). Put plainly: PfLDH activity inhibition – cell lysate, 3D7 strain, counter-screen for P. falciparum growth inhibition project (AID 2304).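 Also: 0% = vehicle and 100% = reference inhibitor.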 The settings on record: P. falciparum 3D7 crude extract, LDH APAD/NBT absorbance; at 2 µM; hits give high values.
The nature of assay [4]: inhibition of 3D7 malaria parasite growth – strain 3D7 (AID 2306).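 Also: 0% = DMSO wells and 100% = chloroquine plus artemisinin control wells.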 Particulars: P. falciparum 3D7 erythrocytic growth, LDH absorbance, 72 h; at 2 µM; hits give high values.
Assay [5] addresses Calcium-dependent protein kinase 1 (Plasmodium falciparum (isolate 3D7)) (UniProt P62344). Put plainly: PfCDPK1 kinase inhibitors, biochemical, TCAMS library (AID 1159585; cut-off not given, nearly all actives have IC50 up to about 0.98 µM;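 also: inhibitors leave more ATP so luminescence rises with inhibition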). The settings on record: recombinant PfCDPK1, Kinase-Glo ATP depletion luminescence. On the technique in general: In Kinase-Glo more light means more ATP remaining.
In assay [6] the target is Plasmodium falciparum protein kinase 6 (PK6, PF3D7_1337100) (UniProt Q8IDW1). Put plainly: PfPK6 kinase inhibitors, biochemical, TCAMS library (AID 1159586). The settings on record: recombinant PfPK6, Kinase-Glo ATP depletion luminescence.
For assay [7], the target named is Protein kinase 7 (PK7), Plasmodium falciparum 3D7 (PF3D7_0213400) (UniProt Q7YTF7). Put plainly: inhibition of Plasmodium PK7 catalytic activity – biochemical, TCAMS antimalarial set, Kinase-Glo luminescence (AID 1159587). The settings on record: recombinant PfPK7, Kinase-Glo ATP depletion luminescence.
Assay [8] deals with Calcium-dependent protein kinase 4 (Plasmodium falciparum (isolate 3D7)) (UniProt Q8IBS5). Put plainly: PfCDPK4 kinase inhibitors, biochemical, TCAMS library (AID 1159588; cut-off not given, nearly all actives have IC50 up to about 0.91 µM). Particulars: recombinant PfCDPK4, Kinase-Glo ATP depletion luminescence.
Sequence of Calcium-dependent protein kinase 4 (Plasmodium falciparum (isolate 3D7)) (Q8IBS5 whole entry, looked up): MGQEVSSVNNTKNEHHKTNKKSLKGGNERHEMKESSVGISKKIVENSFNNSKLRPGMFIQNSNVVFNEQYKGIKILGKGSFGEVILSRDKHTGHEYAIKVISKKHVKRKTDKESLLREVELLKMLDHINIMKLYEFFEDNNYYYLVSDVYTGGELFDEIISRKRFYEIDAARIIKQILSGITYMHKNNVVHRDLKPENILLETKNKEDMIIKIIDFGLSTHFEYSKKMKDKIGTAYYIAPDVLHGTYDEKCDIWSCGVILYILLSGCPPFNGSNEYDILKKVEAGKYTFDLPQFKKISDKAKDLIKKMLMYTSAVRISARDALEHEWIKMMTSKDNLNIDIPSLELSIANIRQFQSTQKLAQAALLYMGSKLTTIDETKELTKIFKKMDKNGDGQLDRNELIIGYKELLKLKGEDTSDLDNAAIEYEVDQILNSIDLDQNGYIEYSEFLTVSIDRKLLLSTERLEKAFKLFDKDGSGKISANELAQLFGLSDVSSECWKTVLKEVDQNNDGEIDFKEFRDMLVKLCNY

Sequence of Protein kinase 7 (PK7), Plasmodium falciparum 3D7 (PF3D7_0213400) (Q7YTF7 1-343): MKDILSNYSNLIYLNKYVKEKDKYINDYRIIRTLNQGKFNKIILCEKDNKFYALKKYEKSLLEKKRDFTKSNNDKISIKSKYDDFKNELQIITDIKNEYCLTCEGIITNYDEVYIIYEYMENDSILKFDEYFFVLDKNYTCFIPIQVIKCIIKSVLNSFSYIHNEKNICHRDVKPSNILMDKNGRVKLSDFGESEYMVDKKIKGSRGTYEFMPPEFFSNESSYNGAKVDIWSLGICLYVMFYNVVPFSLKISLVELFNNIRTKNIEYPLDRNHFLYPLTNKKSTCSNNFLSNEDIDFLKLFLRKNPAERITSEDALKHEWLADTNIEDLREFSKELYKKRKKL
Sequence of L-lactate dehydrogenase (Plasmodium falciparum (isolate CDC / Honduras)) (Q27743 whole entry, looked up): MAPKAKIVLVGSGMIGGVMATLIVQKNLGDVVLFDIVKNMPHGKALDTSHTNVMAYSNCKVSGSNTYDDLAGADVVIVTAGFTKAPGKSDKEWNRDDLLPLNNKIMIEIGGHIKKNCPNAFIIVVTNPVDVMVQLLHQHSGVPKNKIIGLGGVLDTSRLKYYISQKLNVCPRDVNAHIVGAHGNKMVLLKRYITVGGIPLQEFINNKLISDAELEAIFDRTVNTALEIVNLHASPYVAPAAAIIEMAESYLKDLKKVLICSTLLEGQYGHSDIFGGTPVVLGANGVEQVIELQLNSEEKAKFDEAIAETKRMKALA
Sequence of Plasmodium falciparum protein kinase 6 (PK6, PF3D7_1337100) (Q8IDW1 1-305): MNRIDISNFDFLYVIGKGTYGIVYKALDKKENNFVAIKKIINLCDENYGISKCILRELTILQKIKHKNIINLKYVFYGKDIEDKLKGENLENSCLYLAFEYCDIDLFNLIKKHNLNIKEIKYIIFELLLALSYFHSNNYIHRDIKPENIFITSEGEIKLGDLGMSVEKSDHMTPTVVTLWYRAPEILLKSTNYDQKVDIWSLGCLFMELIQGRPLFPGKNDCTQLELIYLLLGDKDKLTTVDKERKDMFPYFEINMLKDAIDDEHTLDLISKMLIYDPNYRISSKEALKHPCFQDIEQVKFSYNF
Sequence of Calcium-dependent protein kinase 1 (Plasmodium falciparum (isolate 3D7)) (P62344 whole entry, looked up): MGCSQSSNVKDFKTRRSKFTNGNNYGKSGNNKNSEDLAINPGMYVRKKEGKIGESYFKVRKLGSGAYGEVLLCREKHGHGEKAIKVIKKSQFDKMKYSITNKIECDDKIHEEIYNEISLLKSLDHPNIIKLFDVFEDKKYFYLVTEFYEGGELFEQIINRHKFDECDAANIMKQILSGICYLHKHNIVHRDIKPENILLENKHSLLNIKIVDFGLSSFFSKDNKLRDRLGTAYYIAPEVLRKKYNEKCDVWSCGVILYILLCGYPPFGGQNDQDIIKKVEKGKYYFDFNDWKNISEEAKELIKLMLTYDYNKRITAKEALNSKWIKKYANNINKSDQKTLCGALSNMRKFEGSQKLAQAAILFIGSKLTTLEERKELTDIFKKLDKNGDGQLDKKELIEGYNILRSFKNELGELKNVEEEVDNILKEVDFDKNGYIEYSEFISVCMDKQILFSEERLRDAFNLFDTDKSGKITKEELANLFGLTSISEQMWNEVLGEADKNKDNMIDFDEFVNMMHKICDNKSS

With `FC(F)(F)c1ccc2c(C=Cc3ccncc3)c[nH]c2c1`, the figures for the growth inhibition in assay [1] and in assay [4] were 76% (active) and 98% (active), respectively. Moreover, the inhibition in assay [2] was -12%; in assay [3] it was -2%. Moreover, the result in assay [5], in assay [6], in assay [7] and in assay [8] was inactive.
Regarding `CS(=O)(=O)c1ccccc1CNC(=O)c1ccc(-c2ccc(-c3nc4ccc(C(F)(F)F)cc4[nH]3)s2)cc1`, the growth inhibition in assay [1] was 76% (active); in assay [4], 96% (active). For the same compound, the inhibition is 90% (active) in assay [2] and 9% in assay [3]. Moreover, the result in assay [5], in assay [6], in assay [7] and in assay [8] was inactive.
Take `CCc1ccc(S(=O)(=O)Nc2ccc(CCN3CCC(N4CCCCC4)CC3)cc2)cc1`: the values for the growth inhibition in assay [1] and in assay [4] were 13% and 100% (active), respectively. Further, the inhibition in assay [2] is 35%; in assay [3], -2%. Besides, the outcome in assay [5], in assay [6], in assay [7] and in assay [8] was inactive.
Turning to `C=CCn1c(SCC(=O)Nc2cc(Cl)ccc2Cl)nc2sc(C)cc2c1=O`, the values for the growth inhibition in assay [1] and in assay [4] were 96% (active) and 97% (active), respectively. Moreover, the results for the inhibition in assay [2] and in assay [3] were 8% and 0%, respectively. The result in assay [5], in assay [6], in assay [7] and in assay [8] was inactive.
On to `COc1ccc(NS(=O)(=O)c2ccc(C(=O)Nc3ccc(OC(F)(F)F)cc3)cc2)cc1N1CCN(CC2CC2)CC1`, for which the growth inhibition in assay [1] is -2%; in assay [4], 89% (active). Also, the figures for the inhibition in assay [2] and in assay [3] were 18% and 3%, respectively. The result in assay [5], in assay [6], in assay [7] and in assay [8] was inactive.
Consider `Cn1nc(-c2cccc(CNCCc3cccs3)c2)c2cnc(NC3CCCC3)nc21`, for which the growth inhibition is -1% in assay [1] and 97% (active) in assay [4]. Also, the inhibition was 8% in assay [2] and -1% in assay [3]. For the same compound, the outcome in assay [5], in assay [6], in assay [7] and in assay [8] was inactive.
For `Cc1cccc2[nH]c(-c3ccc(-c4ccc(CN5CCCCC5)cc4)cc3)nc12`, the values for the growth inhibition in assay [1] and in assay [4] were 99% (active) and 100% (active), respectively. Besides, the inhibition in assay [2] was 27%; in assay [3] it was -2%. In addition, the outcome in assay [5], in assay [6], in assay [7] and in assay [8] was inactive.
In the case of `Cc1cccc2[nH]c(-c3ccc(-c4ccc(CN5CCC(CO)CC5)cc4)s3)nc12`, the growth inhibition in assay [1] was 82% (active); in assay [4] it was 101% (active). Besides, the inhibition in assay [2] is 15%; in assay [3] it was -10%. The result in assay [5], in assay [6], in assay [7] and in assay [8] was inactive.
Take `OC(CN1CCN(Cc2ccccc2)CC1)Cn1c(-c2ccccc2)c(-c2ccccc2)c2ccccc21` (stereo not given): the growth inhibition in assay [1] was 97% (active); in assay [4], 98% (active). In addition, the inhibition in assay [2] and in assay [3] was -3% in each case. Further, the result in assay [5], in assay [6], in assay [7] and in assay [8] was inactive.
Take `NC(=O)C1Cc2ccccc2CN1CC(=O)Nc1ccccc1Sc1ccccc1` (stereo not given): the growth inhibition was 99% (active) in assay [1] and 100% (active) in assay [4]. Further, the inhibition in assay [2] is 5%; in assay [3] it was 3%. In addition, the outcome in assay [5], in assay [6], in assay [7] and in assay [8] was inactive.
For `Clc1cc(Nc2ncnc3sc(C#C[C@H]4CCCN4)cc23)ccc1OCc1cccnc1Cl`, the growth inhibition in assay [1] was 93% (active); in assay [4], 101% (active). Also, the figures for the inhibition in assay [2] and in assay [3] were 9% and -3%, respectively. In addition, the outcome in assay [5], in assay [6], in assay [7] and in assay [8] was inactive.
As to `O=C(Cc1cnc[nH]1)Nc1ccc(-c2ccc(-c3nc4ccc(C(F)(F)F)cc4[nH]3)s2)cc1`, the values for the growth inhibition in assay [1] and in assay [4] were 99% (active) and 101% (active), respectively. The inhibition in assay [2] is 48%; in assay [3], 0%. The result in assay [5], in assay [6], in assay [7] and in assay [8] was inactive.
As to `Cc1ccc(Oc2cnn(C)c(=O)c2Nc2cccc(C(=O)NCCc3ccccn3)c2)c(C)c1`, the growth inhibition in assay [1] and in assay [4] was 94% (active) each time. Besides, the inhibition is 0% in assay [2] and -4% in assay [3]. In addition, the outcome in assay [5], in assay [6], in assay [7] and in assay [8] was inactive.
In the case of `O=C(NCC1CCN(Cc2cccc(C(F)(F)F)c2)C1)c1cc(-c2cccc(C(F)(F)F)c2)cs1` (stereo not given), the growth inhibition in assay [1] is 74% (active); in assay [4], 100% (active). The inhibition in assay [2] is 35%; in assay [3], -2%. Moreover, the outcome in assay [5], in assay [6], in assay [7] and in assay [8] was inactive.
For `CCC[C@@H]([C@@H](CC(C)C)C(=O)N[C@H](C(=O)Nc1nccs1)C(C)(C)SCCNC(=O)OCC)N(O)C=O`, the figures for the growth inhibition in assay [1] and in assay [4] were 97% (active) and 95% (active), respectively. Also, the inhibition in assay [2] was -8%; in assay [3], -7%. Also, the result in assay [5], in assay [6], in assay [7] and in assay [8] was inactive.
With `CCc1ccc(C2CCN(CCCCNC(=O)c3ccc(NC(=O)c4ccc(Cl)cc4)cc3)CC2)cc1`, the results for the growth inhibition in assay [1] and in assay [4] were 63% (active) and 100% (active), respectively. Also, the inhibition in assay [2] was 15%; in assay [3], -3%. Also, the result in assay [5], in assay [6], in assay [7] and in assay [8] was inactive.
For the compound `CCC1CN2CCc3c([nH]c4ccccc34)C2CC1CC1=NCCc2c1[nH]c1ccc(OC)cc21` (stereo not given), the growth inhibition in assay [1] was 68% (active); in assay [4] it was 101% (active). In addition, the inhibition in assay [2] was 99% (active); in assay [3], 1%. Further, the result in assay [5], in assay [6], in assay [7] and in assay [8] was inactive.
As to `O=c1cc(NCCC(CNCc2ccoc2)NCc2cc(Br)cc(Br)c2)[nH]c2ccccc12` (stereo not given), the growth inhibition was 28% in assay [1] and 92% (active) in assay [4]. Moreover, the inhibition was -6% in assay [2] and -1% in assay [3]. Further, the result in assay [5], in assay [6], in assay [7] and in assay [8] was inactive.
Consider `COc1cc(NCC2(CNCc3cn(Cc4ccccc4)c4ccccc34)CCCCC2)nc2ccccc12`, for which the values for the growth inhibition in assay [1] and in assay [4] were 12% and 95% (active), respectively. For the same compound, the inhibition in assay [2] was 65% (active); in assay [3] it was 5%. Further, the result in assay [5], in assay [6], in assay [7] and in assay [8] was inactive.
Regarding `COc1ccc2nccc([C@@H](O)CN3CCC(NC(=O)COc4nc(SCc5ccc(F)cc5)nc5c4CCC5)CC3)c2c1`, the growth inhibition in assay [1] was 78% (active); in assay [4] it was 96% (active). The inhibition in assay [2] is 29%; in assay [3], -2%. Moreover, the result in assay [5], in assay [6], in assay [7] and in assay [8] was inactive.
